# According to PubChem BioAssay AID651864 (Broad Institute, 2012):
# Entries with a potency or affinity are not part of this list. The source made the active and inactive calls. The rule behind the calls is not given here.
# Experiment: HeLa cell cytotoxicity, dose response, cytotoxicity control, 24 h, plate reader, powder samples, set 3 (AID 651864)
# Conditions: HeLa viability, CellTiter-Glo ATP luminescence; series mostly up to 80 µM
row,Compound,outcome
1,CCn1nnnc1NCc1cccc(OC)c1,inactive
2,O=C(Cc1ccc(-c2ccccc2)cc1)NC1CCOCC1,inactive
3,CCn1nnnc1CCc1ccc(N2CCCC2)cc1,inactive
4,O=C(Cc1ccc(-c2ccccc2)cc1)NC1CCC1,inactive
5,CCCn1nnnc1NCc1ccc(C(C)C)cc1,inactive
6,CCn1nnnc1NCc1ccc(N2CCCC2)cc1,inactive
7,CC(C)(C)OC(=O)N1CC(NC(=O)Cc2ccc(-c3ccccc3)cc2)C1,inactive
8,CCn1nnnc1NCc1ccc(N2CCCCC2)cc1,inactive
9,O=C(Cc1ccccc1F)NC1CCCC1,inactive
10,CC(C)c1ccc(CNc2nnnn2C)cc1,inactive
